In PubChem BioAssay (Tox21) one finds Potency and activity change, negative = inhibition data, which are given here for 26 molecules.

The target of test [1] is Cytochrome P450 2D6 (Homo sapiens) (UniProt P10635). The experiment in a line: Cytochrome P450 Family 2 Subfamily D Member 6 (CYP2D6) small molecule antagonists: luciferase reporter qHTS assay (AID 1671196). Further: nearly all actives have a fitted effect of over 50% in size. On activity change, negative = inhibition: series mostly up to about 120 µM. Summed up: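 Each well received CYP2D6 with its proluciferin substrate and chemical, sat 10 min, then got NADPH regeneration solution for 1 h at room temperature. Luminescence in RLU served as the activity measure.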

In test [2] the target is Cytochrome P450 2C19 (Homo sapiens) (UniProt P33261). Kind of test: Cytochrome P450 Family 2 Subfamily C Member 19 (CYP2C19) small molecule antagonists: luciferase reporter qHTS assay (AID 1671197). Further: nearly all actives have a fitted effect of over 65% in size. On activity change, negative = inhibition: series mostly up to about 120 µM. Summed up: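 Relative luminescence units recorded 20 min after the detection reagent stopped a 1 h, 37C CYP2C19 reaction on proluciferin substrate, which was started by NADPH regeneration following 10 min room-temperature compound preincubation; ketoconazole positive control.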

In test [3] the target is Cytochrome P450 2C9 (Homo sapiens) (UniProt P11712). The experiment in a line: Cytochrome P450 Family 2 Subfamily C Member 9 (CYP2C9) small molecule antagonists: luciferase reporter qHTS assay (AID 1671198). Further: nearly all actives have a fitted effect of over 50% in size. On activity change, negative = inhibition: series mostly up to about 120 µM. Summed up:
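P450-Glo proluciferin substrate with CYP2C9 enzyme; 10 min RT preincubation, then NADPH regeneration 1 h at 37C; luciferin detection reagent 20 min RT, luminescence in relative luminescence units.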

The target in test [4] is Cytochrome P450 1A2 (Homo sapiens) (UniProt P05177). The experiment in a line: Cytochrome P450 Family 1 Subfamily A Member 2 (CYP1A2) small molecule antagonists: luciferase reporter qHTS assay (AID 1671199). Further: nearly all actives have a fitted effect of over 50% in size. On activity change, negative = inhibition: series mostly up to about 120 µM. The method in brief:
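Enzymatic CYP1A2 assay, human, luminescent: 10 min compound–enzyme–substrate preincubation, 1 h NADPH-dependent turnover, 20 min detection step, room temperature throughout. Reduced light indicates lower CYP1A2 activity.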
(In a reporter assay the amount or activity of a reporter protein is the signal.)

Test [5] concerns the target Voltage-gated inwardly rectifying potassium channel KCNH2 (Homo sapiens) (UniProt Q12809). Kind of test: Human Ether-a-go-go-Related Gene (hERG) channel small molecule antagonists: fluorescence cell-based qHTS assay (AID 1671200). Further: nearly all actives have a fitted effect of over 50% in size.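 On activity change, negative = inhibition: hERG-expressing U2OS cells given a thallium stimulus after FluxOR II dye loading; series mostly up to about 77 µM.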 The method in brief:
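U2OS cells expressing the channel were plated at 1000 cells/well, incubated overnight at 37 C, then loaded with FluxOR II thallium-sensitive dye for 1 h at room temperature in the dark, with a further 10 min at room temperature before stimulation.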

Test [6] deals with Cytochrome P450 3A4 (Homo sapiens) (UniProt P08684). The experiment in a line: Cytochrome P450 Family 3 Subfamily A Member 4 (CYP3A4) small molecule antagonists: luciferase reporter qHTS assay (AID 1671201). Further: nearly all actives have a fitted effect of over 50% in size. On activity change, negative = inhibition: series mostly up to about 120 µM. The method in brief: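 P450-Glo CYP3A4 system with proluciferin substrate; compounds preincubated 10 min RT with enzyme-substrate mix, then NADPH regeneration added for 1 h RT. Detection reagent 20 min, luminescence read as relative luminescence units.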

Inconclusive results are not listed. Values without a mark were called inactive. Activity calls are given as the source filed them. The call rests on the fitted dose curve; in most records, active means well fitted curve in the direction sought with a large enough effect in the repeat runs; inconclusive means weak or mixed curves; inactive means no such curve, though single readings can be large; an effect the other way counts as inactive or inconclusive.
On the % scale 0 is the no-effect control and ±100 the full control effect; potency means the concentration at half of the fitted maximal effect.

Cytochrome P450 2C19 (Homo sapiens), sequence (P33261 whole entry, looked up): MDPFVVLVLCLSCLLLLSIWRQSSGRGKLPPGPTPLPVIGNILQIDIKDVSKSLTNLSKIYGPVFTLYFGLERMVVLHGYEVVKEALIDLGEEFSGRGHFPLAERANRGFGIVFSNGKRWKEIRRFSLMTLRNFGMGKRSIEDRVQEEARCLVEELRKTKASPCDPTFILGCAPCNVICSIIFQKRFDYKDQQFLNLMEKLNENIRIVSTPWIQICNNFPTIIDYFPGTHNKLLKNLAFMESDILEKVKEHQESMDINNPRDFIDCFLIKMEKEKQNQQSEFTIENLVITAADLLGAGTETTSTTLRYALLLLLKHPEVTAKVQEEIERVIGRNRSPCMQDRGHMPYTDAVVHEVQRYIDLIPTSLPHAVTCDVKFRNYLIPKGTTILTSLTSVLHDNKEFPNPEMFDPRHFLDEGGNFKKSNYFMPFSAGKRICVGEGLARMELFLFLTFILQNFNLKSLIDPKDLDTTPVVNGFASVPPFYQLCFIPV
Cytochrome P450 2C9 (Homo sapiens), sequence (P11712 whole entry, looked up): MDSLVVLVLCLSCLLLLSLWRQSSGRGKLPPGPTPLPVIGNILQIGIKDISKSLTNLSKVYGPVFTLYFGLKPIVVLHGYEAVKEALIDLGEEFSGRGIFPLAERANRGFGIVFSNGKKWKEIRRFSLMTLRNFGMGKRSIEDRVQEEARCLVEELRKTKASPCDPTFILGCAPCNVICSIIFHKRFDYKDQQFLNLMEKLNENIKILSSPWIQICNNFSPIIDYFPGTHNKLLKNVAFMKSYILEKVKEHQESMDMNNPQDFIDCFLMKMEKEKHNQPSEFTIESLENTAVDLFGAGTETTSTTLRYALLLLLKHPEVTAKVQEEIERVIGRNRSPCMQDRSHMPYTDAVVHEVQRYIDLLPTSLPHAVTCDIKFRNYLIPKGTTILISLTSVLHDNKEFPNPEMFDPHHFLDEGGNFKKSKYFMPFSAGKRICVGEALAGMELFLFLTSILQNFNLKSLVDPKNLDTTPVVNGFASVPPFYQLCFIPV
Cytochrome P450 2D6 (Homo sapiens), sequence (P10635 whole entry, looked up): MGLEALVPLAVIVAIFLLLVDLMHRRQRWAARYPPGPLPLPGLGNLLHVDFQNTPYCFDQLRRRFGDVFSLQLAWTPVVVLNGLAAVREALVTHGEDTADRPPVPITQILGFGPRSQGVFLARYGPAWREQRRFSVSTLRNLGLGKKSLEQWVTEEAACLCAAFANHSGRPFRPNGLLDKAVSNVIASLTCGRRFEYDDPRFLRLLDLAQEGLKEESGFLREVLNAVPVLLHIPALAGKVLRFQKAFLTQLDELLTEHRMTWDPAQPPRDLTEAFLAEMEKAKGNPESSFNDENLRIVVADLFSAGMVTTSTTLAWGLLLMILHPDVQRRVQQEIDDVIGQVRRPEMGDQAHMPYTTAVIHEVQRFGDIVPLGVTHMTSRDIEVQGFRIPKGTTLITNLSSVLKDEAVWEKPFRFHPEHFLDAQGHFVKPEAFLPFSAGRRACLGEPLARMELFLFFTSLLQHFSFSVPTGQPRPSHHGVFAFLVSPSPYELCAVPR
Voltage-gated inwardly rectifying potassium channel KCNH2 (Homo sapiens), sequence (Q12809 whole entry, looked up): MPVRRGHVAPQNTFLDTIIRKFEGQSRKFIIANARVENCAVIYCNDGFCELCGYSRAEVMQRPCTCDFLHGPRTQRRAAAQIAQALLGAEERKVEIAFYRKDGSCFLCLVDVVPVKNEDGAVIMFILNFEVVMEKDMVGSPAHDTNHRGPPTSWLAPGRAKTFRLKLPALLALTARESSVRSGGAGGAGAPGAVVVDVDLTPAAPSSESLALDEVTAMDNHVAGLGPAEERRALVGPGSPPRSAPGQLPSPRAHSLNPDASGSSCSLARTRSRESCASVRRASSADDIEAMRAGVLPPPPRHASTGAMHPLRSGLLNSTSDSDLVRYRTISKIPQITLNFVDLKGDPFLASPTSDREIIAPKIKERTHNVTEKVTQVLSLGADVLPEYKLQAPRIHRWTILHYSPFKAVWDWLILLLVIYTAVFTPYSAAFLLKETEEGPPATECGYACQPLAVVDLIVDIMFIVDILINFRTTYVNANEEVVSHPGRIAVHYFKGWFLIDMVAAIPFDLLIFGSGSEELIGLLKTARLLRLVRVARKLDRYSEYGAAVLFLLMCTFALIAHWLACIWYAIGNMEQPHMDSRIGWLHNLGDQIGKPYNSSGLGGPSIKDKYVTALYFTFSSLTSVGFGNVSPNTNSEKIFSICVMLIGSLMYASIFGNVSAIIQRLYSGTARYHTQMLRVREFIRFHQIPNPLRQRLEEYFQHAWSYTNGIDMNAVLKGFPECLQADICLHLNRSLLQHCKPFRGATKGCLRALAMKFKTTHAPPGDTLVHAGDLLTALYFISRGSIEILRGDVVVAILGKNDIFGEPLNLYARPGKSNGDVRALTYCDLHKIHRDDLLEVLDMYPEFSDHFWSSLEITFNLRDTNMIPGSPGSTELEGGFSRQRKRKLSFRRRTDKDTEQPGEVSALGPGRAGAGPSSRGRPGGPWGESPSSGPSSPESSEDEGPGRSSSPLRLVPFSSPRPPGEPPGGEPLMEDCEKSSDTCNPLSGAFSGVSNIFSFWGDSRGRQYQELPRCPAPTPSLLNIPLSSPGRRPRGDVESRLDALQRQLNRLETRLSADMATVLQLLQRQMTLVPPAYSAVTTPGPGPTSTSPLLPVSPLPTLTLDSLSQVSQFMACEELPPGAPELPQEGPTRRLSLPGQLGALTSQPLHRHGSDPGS
Cytochrome P450 1A2 (Homo sapiens), sequence (P05177 whole entry, looked up): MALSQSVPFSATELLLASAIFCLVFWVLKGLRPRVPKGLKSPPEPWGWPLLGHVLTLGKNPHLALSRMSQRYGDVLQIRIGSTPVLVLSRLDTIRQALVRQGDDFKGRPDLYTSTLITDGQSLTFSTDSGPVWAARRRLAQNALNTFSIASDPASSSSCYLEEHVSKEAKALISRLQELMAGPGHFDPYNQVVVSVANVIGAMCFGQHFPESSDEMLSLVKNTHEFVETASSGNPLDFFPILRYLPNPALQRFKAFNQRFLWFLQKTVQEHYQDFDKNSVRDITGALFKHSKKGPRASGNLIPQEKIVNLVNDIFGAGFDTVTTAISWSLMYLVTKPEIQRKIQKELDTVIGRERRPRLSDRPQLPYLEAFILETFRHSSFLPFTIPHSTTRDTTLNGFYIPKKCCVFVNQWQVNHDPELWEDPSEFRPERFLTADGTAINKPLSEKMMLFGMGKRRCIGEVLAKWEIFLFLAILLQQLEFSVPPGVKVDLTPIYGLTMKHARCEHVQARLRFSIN
Cytochrome P450 3A4 (Homo sapiens), sequence (P08684 whole entry, looked up): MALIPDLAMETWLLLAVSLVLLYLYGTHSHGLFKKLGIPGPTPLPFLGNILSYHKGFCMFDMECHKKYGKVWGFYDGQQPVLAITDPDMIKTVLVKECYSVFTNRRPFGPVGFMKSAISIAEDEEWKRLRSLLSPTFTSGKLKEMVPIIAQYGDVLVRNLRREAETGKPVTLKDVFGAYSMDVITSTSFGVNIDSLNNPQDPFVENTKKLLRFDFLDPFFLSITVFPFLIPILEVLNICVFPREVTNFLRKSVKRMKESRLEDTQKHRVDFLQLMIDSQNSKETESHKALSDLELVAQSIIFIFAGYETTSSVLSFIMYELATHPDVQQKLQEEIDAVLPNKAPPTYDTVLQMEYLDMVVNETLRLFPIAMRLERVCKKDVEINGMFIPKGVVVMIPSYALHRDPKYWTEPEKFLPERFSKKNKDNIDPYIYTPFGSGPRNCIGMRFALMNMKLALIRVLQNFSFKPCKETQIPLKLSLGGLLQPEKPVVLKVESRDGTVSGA

Consider `FC1(F)C(F)(F)C(F)(F)C2(F)C(F)(C1(F)F)C(F)(F)C(F)(F)C1(F)C(F)(F)C(F)(F)C(F)(F)C(F)(F)C12F` (stereo unspecified), for which the Potency entry in test [1], in test [2], in test [3], in test [4], in test [5] and in test [6] was “inactive” throughout.
For `N#Cc1ccc(CC(=O)c2cccc(C(F)(F)F)c2)cc1`, the Potency in test [1] was 63.3 µM (active); in test [2] it was 20 µM (active); in test [3] it was 35.6 µM (active); in test [4] it was 25.2 µM (active); in test [5] it was 27.5 µM (active). Besides, the Potency entry in test [6] was “inactive”.
As to `O=C(O)c1ccc2c(c1)nc(C(=O)NC1CCN(C3CC3)CC1)n2Cc1cc(-c2ccc(Cl)s2)on1`, the activity change, negative = inhibition in test [1] is -3.64% [at 23.6 µM]; in test [2], 14.2% [at 23.6 µM]; in test [3], -6.17% [at 23.6 µM]; in test [4], 0.996% [at 23.6 µM]; in test [5] it was -1.6% [at 15.8 µM]; in test [6] it was 1.57% [at 23.6 µM].
`C=CC(O)CCCCC` (stereo unspecified): the Potency entry in test [1], in test [2], in test [3], in test [4], in test [5] and in test [6] was “inactive” each time.
Take `O=C(O)c1ccc(O)c(O)c1`: the Potency result in test [1], in test [5] and in test [6] was “inactive” in each case. In addition, the results for the Potency in test [2], in test [3] and in test [4] were 79.6 µM (active), 35.5 µM (active) and 31.7 µM (active), respectively.
Consider `Cc1cccc(C)c1NC(=O)CN1CCCC1`, for which the Potency in test [1] was 15.5 µM (active). Besides, the Potency entry in test [2], in test [3], in test [4], in test [5] and in test [6] was “inactive” throughout.
With `CCCCCCCCCCCCN1CCOCC1`, the Potency entry in test [1], in test [2], in test [3], in test [4] and in test [6] was “inactive” in each case.
Take `Cc1ccccc1CCO`: the Potency result in test [1], in test [2], in test [3], in test [4], in test [5] and in test [6] was “inactive” each time.
Consider `CCc1ccc(C(=O)C(C)CN2CCCCC2)cc1` (stereo unspecified), for which the Potency is 0.49 µM (active) in test [1] and 4.9 µM (active) in test [2]. In addition, the Potency entry in test [3], in test [4], in test [5] and in test [6] was “inactive” throughout.
Consider `O=Cc1ccc(Cl)c([N+](=O)[O-])c1`, for which the Potency in test [1] was 35.6 µM (active); in test [2], 22.4 µM (active); in test [3], 71 µM (active); in test [4] it was 22.4 µM (active); in test [6] it was 71 µM (active). Also, in test [5], the Potency entry is “inactive”.
Regarding `O=C1C=CCCC1`, the Potency entry in test [1], in test [2], in test [3], in test [4], in test [5] and in test [6] was “inactive” in each case.
As to `SCCOCCOCCS`, the Potency entry in test [1] and in test [5] was “inactive” each time. Also, the Potency in test [2] is 10 µM (active); in test [3], 35.6 µM (active); in test [4], 22.4 µM (active); in test [6], 17.8 µM (active).
In the case of `CCC(=O)O[C@@H]1C[C@H]2CC[C@]1(C)C2(C)C`, the Potency result in test [1], in test [2], in test [3], in test [4], in test [5] and in test [6] was “inactive” in each case.
Turning to `CC(C)(C)N`, the Potency result in test [1], in test [2], in test [3], in test [4], in test [5] and in test [6] was “inactive” throughout.
`CCCCCCCCCC(C)C=O` (stereo unspecified): the Potency result in test [1], in test [2], in test [5] and in test [6] was “inactive” in each case. In test [3], the Potency was 44.8 µM (active).
On to `CCOC(C)OCC`, for which the Potency entry in test [1], in test [3], in test [5] and in test [6] was “inactive” in each case. The Potency in test [2] is 69 µM (active).
As for `COc1cc(C)c(Cc2cnc(N)nc2N)cc1OC`, the Potency result in test [1], in test [2], in test [3], in test [5] and in test [6] was “inactive” each time.
For `CCCC1CCOC(C)S1` (stereo unspecified), the Potency result in test [1], in test [2], in test [3], in test [5] and in test [6] was “inactive” throughout.
On to `C[C@H](N)C(=O)N[C@@H](C)C(=O)NC1[C@H]2CN(c3nc4c(cc3F)c(=O)c(C(=O)O)cn4-c3ccc(F)cc3F)C[C@@H]12` (stereo partly specified), for which the Potency result in test [1], in test [2], in test [3] and in test [5] was “inactive” each time.
For `CCCCCCCCC(=O)OCC(C)OC(=O)CCCCCCCC` (stereo unspecified), the Potency result in test [1] and in test [5] was “inactive” each time. Besides, the Potency in test [2] is 83.4 µM (active); in test [3] it was 59.1 µM (active).
With `O=P(c1ccccc1)(c1ccccc1)c1ccccc1`, the Potency result in test [1] and in test [5] was “inactive” each time. Also, the values for the Potency in test [2] and in test [3] were 5.64 µM (active) and 6.33 µM (active), respectively.
As for `O=C(O)c1cccc(C(=O)O)c1C(=O)O`, the Potency in test [1] was 40.3 µM (active); in test [2], 71.7 µM (active). For the same molecule, the Potency entry in test [3], in test [5] and in test [6] was “inactive” throughout.
On to `C1CCN(CN2CCCCC2)CC1`, for which the Potency in test [1] was 7.1 µM (active). The Potency result in test [2], in test [3] and in test [5] was “inactive” each time.
On to `OCC(O)c1ccccc1` (stereo unspecified), for which the Potency entry in test [1], in test [2], in test [3] and in test [5] was “inactive” in each case.
For `COc1ccc(/C(C)=C/C(=O)O)c(OC)c1`, the Potency result in test [1], in test [2], in test [3] and in test [5] was “inactive” in each case.
Regarding `O=[N+]([O-])c1ccccc1CCO`, the Potency result in test [1], in test [2], in test [3] and in test [5] was “inactive” in each case.
